Source: PubChem BioAssay
An excerpt weighted towards active compounds, which were near 2.2% of everything screened.
NOD2-RIPK2 inh: NOD2-RIPK2 protein interaction inhibition | O43353 | AID 624267 | actives 0.38% (n = 360,000) | inhibition, % at 4.98 µM | CHO BLA complementation NOD2-RIPK2, CCF4 ratio; in the data active means inhibition above about 21%;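 further: 0% = vehicle only and 100% = reference blocker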
TMEM16A act: activates or potentiates the mouse TMEM16A chloride channel; B-score at 10 µM; actives 0.3% (n = 340,000); Q8BHY3; HEK293 TMEM16A/YFP-H148Q/I152L, iodide quench fluorescence; stronger effect = lower value;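 active means fluorescence-ratio B-score plate-corrected deviation score at least 3 library SD below zero, with starting fluorescence score within 5 deviations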;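 further: channel opened by trigger with iodide after compound preincubation; score built on the fluorescence ratio of max minus min over baseline; more negative score means more quench and so TMEM16A activation or potentiation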
ANO1 block: mouse TMEM16A channel inhibition, primary screen. Q8BHY3. HEK293 TMEM16A/YFP iodide influx fluorescence, ionomycin. normalized B-score (activity score, 25-100; higher = stronger inhibition) at 10 µM. actives 1.2% (n = 310,000);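 active means ratio plate-corrected score three or more library SD toward inhibition, starting fluorescence score within five deviations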;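 further: score derived from kinetic fluorescence span divided by baseline fluorescence per well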
TLR4-MyD88 BLA: inhibitors of human TLR4-MyD88 binding. HeLa CL3-4 TLR4/MyD88 BLA complementation, FRET ratio. inhibition, % at 8.4 µM. actives 0.18% (n = 200,000). O00206+Q99836; in the data active means inhibition above about 25%;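 further: 0% = vehicle and 100% = reference inhibitor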
GRK2 aptamer HTS: inhibitors of human GRK2 displacing RNA aptamer. bead flow cytometry, FAM-aptamer displacement from GRK2. inhibition of aptamer binding, % at 10 µM. actives 0.59% (n = 330,000). AID 488847;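 active means inhibition of aptamer binding above 40%, roughly 3 SD of noise, on plates passing a quality check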;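 further: median bead fluorescence of bound FAM aptamer so fluorescent compounds give negative values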
Target sequence (P25098 whole entry, looked up): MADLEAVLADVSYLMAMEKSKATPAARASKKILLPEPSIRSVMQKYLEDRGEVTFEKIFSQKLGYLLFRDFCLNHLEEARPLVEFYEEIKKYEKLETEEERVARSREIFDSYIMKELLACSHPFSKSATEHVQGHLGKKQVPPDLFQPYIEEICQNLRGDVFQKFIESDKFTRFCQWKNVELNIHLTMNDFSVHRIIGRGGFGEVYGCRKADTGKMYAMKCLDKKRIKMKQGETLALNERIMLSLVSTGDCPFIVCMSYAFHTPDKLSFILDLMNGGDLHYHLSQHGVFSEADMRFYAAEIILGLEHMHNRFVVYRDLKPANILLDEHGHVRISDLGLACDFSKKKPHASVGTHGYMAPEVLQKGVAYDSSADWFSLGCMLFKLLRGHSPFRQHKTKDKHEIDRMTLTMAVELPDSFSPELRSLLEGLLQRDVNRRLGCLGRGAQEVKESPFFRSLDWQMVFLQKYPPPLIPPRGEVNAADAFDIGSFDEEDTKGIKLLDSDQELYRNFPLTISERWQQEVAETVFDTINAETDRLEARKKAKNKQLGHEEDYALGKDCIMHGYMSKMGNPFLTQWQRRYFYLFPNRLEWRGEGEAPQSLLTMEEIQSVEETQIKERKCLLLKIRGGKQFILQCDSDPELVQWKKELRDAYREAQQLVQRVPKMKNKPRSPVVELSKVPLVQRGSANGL
TLR9-MyD88 inh: TLR9-MyD88 interaction inhibition. CHO BLA complementation TLR9-MyD88, CCF4 FRET ratio. inhibition, % at 4.98 µM. actives 0.21% (n = 340,000). AID 504734;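 active means inhibition above the mean over all tested compounds plus 3 SD, cut at about 21% in these data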;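 further: 0% = DMSO only wells and 100% = clavulanate BLA inhibitor control wells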
TMEM16A reconf: re-confirmation of mouse TMEM16A chloride channel inhibitors; HEK293 TMEM16A/YFP-H148Q, iodide quench fluorescence; ionomycin added to raise cell calcium; actives 39% (n = 2,300); AID 652189; shares compounds with ANO1 block; inhibition, % at 10 µM;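 active means mean duplicate percent inhibition, scaled so buffer wells are 0 and the reference blocker 100, over three buffer SD above buffer mean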
TMEM16A Ca cntr: calcium mobilization counter-screen hit for TMEM16A inhibitor series | shares compounds with ANO1 block | TMEM16A/YFP HEK293, Fluo4 calcium mobilization | calcium response (% of ionomycin), % at 10 µM | actives 2% (n = 2,300) | AID 652231;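 active means duplicate-averaged calcium signal over 20% of the ionomycin maximum, relative to buffer baseline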;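 further: each well's signal is peak minus trough fluorescence divided by its pre-addition baseline; 0% = buffer wells and 100% = ionomycin wells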
Parental YFP cnt: parental YFP-HEK293 iodide quench counter-screen activity; shares compounds with ANO1 block; YFP ratio F(max-min)/F0 at 10 µM; 2,300 tested, under 10 active; ionomycin;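 active means yellow fluorescent protein signal ratio exceeding the buffer control mean by over 5 SD of those controls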;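 further: ratio is mean of duplicate wells from kinetic YFP trace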
ClC-1 rat inh: selectivity of TMEM16A inhibitors: inhibition of rat ClC-1 chloride channel | shares compounds with ANO1 block | CHO ClC-1-YFP, iodide influx fluorescence quench; iodide control reads 0, buffer control 100 | ratio percent, % at 10 µM | 2,300 tested, under 10 active | AID 652236;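 active means duplicate-mean ratio percent above the mean of iodide-only control wells, which defines zero, plus 5 of their SD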;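 further: higher percent means stronger block of ClC-1 iodide influx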
The depositor's hits bear a star.

Results for COc1ccc(CCNC(=O)C2CCCN(c3ncccn3)C2)cc1 (centres undefined) ?
NOD2-RIPK2 inh: 1.3; TMEM16A act: inactive; ANO1 block: inactive; TLR4-MyD88 BLA: -2.8; GRK2 aptamer HTS: 0.0; TLR9-MyD88 inh: -3.9

How did c1ccc(Nc2nc(NCc3ccco3)c3ccccc3n2)cc1 do in these assays?
NOD2-RIPK2 inh: 2.9; TMEM16A act: inactive; ANO1 block: 25*; GRK2 aptamer HTS: 0.0; TLR9-MyD88 inh: -7.0; TMEM16A reconf: 47.0%*; TMEM16A Ca cntr: inactive; Parental YFP cnt: -1.14; ClC-1 rat inh: -8.5

What do the screens show for `CCN1CCN(Cc2c3ccccc3cc3ccccc23)CC1`?
NOD2-RIPK2 inh: 4.2; TMEM16A act: inactive; ANO1 block: inactive; GRK2 aptamer HTS: 1.0; TLR9-MyD88 inh: 1.4

Results for COc1ccc([N+](=O)[O-])cc1NCc1ccccc1C ?
NOD2-RIPK2 inh: 2.0; TMEM16A act: inactive; ANO1 block: 100*; TLR4-MyD88 BLA: 4.3; GRK2 aptamer HTS: 1.0; TLR9-MyD88 inh: -3.9; TMEM16A reconf: inactive; TMEM16A Ca cntr: inactive; Parental YFP cnt: -1.17; ClC-1 rat inh: -9.0

Results for O=C(O)COc1c(-c2ccccc2)oc2ccccc2c1=O ?
NOD2-RIPK2 inh: -24.1; TMEM16A act: inactive; ANO1 block: inactive; TLR4-MyD88 BLA: -6.2; GRK2 aptamer HTS: 2.0; TLR9-MyD88 inh: -6.5

Results for CCOC(=O)c1ccc(CC(=O)c2ccc(O)cc2O)o1 ?
NOD2-RIPK2 inh: -12.6; TMEM16A act: inactive; ANO1 block: inactive; TLR4-MyD88 BLA: 7.3; GRK2 aptamer HTS: 0.0; TLR9-MyD88 inh: -38.7

What do the screens show for `Nc1nc(Cl)cc(N2CCC(c3cc(-c4ccc(Cl)cc4Cl)n[nH]3)CC2)n1`?
NOD2-RIPK2 inh: -5.3; TMEM16A act: inactive; ANO1 block: 100*; TLR4-MyD88 BLA: 7.3; GRK2 aptamer HTS: 1.0; TLR9-MyD88 inh: -0.6; TMEM16A reconf: inactive; TMEM16A Ca cntr: inactive; Parental YFP cnt: -1.04; ClC-1 rat inh: -6.0

Results for CCCCCCCCCc1nc2sc3c(c2c(=O)n1NC(=O)c1ccccc1[N+](=O)[O-])CC(C)(C)OC3 ?
NOD2-RIPK2 inh: -5.7; TMEM16A act: inactive; ANO1 block: 25*; TLR4-MyD88 BLA: -10.2; GRK2 aptamer HTS: 3.0; TLR9-MyD88 inh: -7.1; TMEM16A reconf: inactive; TMEM16A Ca cntr: inactive; Parental YFP cnt: -1.19; ClC-1 rat inh: -8.0

How did CCOP(=O)(c1ccc(N(C)C)cc1)C(O)c1ccccc1OC (centres undefined) do in these assays?
NOD2-RIPK2 inh: -0.3; TMEM16A act: inactive; ANO1 block: 100*; TLR4-MyD88 BLA: -4.5; GRK2 aptamer HTS: 0.0; TLR9-MyD88 inh: -5.0; TMEM16A reconf: inactive; TMEM16A Ca cntr: inactive; Parental YFP cnt: -1.16; ClC-1 rat inh: -11.5

How did CCCCOC(=O)Nc1ccc(N2CCOCC2)cc1 do in these assays?
NOD2-RIPK2 inh: -3.0; TMEM16A act: inactive; ANO1 block: inactive; TLR4-MyD88 BLA: 3.7; GRK2 aptamer HTS: 3.0; TLR9-MyD88 inh: -8.8

What do the screens show for `CCOC(=O)N1CCC(=C2c3ccc(Cl)cc3CCc3cccnc32)CC1`?
NOD2-RIPK2 inh: -5.4; TMEM16A act: inactive; ANO1 block: 25*; TLR4-MyD88 BLA: 4.5; GRK2 aptamer HTS: 0.0; TLR9-MyD88 inh: -5.1; TMEM16A reconf: inactive; TMEM16A Ca cntr: inactive; Parental YFP cnt: -1.12; ClC-1 rat inh: -15.5

How did COC(=O)[C@]1(C)N[C@H](CN(C)S(=O)(=O)c2ccccc2)[C@@H]2C(=O)N(Cc3ccccc3)C(=O)[C@@H]21 do in these assays?
NOD2-RIPK2 inh: -1.6; TMEM16A act: inactive; GRK2 aptamer HTS: 2.0; TLR9-MyD88 inh: -9.5

How did Oc1ccc(Br)cc1/C=N/NC(=S)NCCc1ccccc1 do in these assays?
NOD2-RIPK2 inh: 12.9; TMEM16A act: inactive; ANO1 block: inactive; GRK2 aptamer HTS: 0.0; TLR9-MyD88 inh: 16.9

Results for CCCCCCCCN1C(=O)[C@H](CC(=O)NCCCN2CCCC2=O)C[C@@]2(C(=O)OC)CC(C)(C)CC=C12 ?
NOD2-RIPK2 inh: 7.7

Results for C/C(=N\NC(=O)C1CC1(c1ccccc1)c1ccccc1)c1cccc([N+](=O)[O-])c1 (centres undefined) ?
NOD2-RIPK2 inh: -10.8; TMEM16A act: inactive; ANO1 block: inactive; TLR4-MyD88 BLA: -10.9; GRK2 aptamer HTS: 1.0; TLR9-MyD88 inh: -11.5

Results for CCN(CC)CCCn1c2c(c(SCC(=O)Nc3nc4ccccc4s3)nc1=O)CCC2 ?
NOD2-RIPK2 inh: 1.7; TMEM16A act: inactive; ANO1 block: inactive; GRK2 aptamer HTS: 0.0; TLR9-MyD88 inh: -0.3

What do the screens show for `COC(=O)C1=CN(CC2CCCO2)C=C(C(=O)OC)C1c1ccsc1` (centres undefined)?
NOD2-RIPK2 inh: 4.4; TMEM16A act: inactive; ANO1 block: 100*; TLR4-MyD88 BLA: -7.4; GRK2 aptamer HTS: 2.0; TLR9-MyD88 inh: 1.4; TMEM16A reconf: inactive; TMEM16A Ca cntr: inactive; Parental YFP cnt: -1.07; ClC-1 rat inh: -15.0

Results for COc1ccccc1C1(O)CCN(CC(=O)Nc2nc(-c3ccccc3)cs2)CC1 ?
NOD2-RIPK2 inh: 2.6; TMEM16A act: inactive; ANO1 block: 100*; TLR4-MyD88 BLA: -10.7; GRK2 aptamer HTS: 1.0; TLR9-MyD88 inh: 4.1; TMEM16A reconf: 23.0%*; TMEM16A Ca cntr: inactive; Parental YFP cnt: -0.729; ClC-1 rat inh: -2.0

How did CC1(C(=O)Nc2ccc3c(c2)OCCO3)CN(S(C)(=O)=O)CC(=O)N1CCc1ccccc1F (centres undefined) do in these assays?
NOD2-RIPK2 inh: -18.1

What do the screens show for `CC(C)(C)NC(=O)CSc1nnc(-c2ccncc2)n1Cc1ccccc1`?
NOD2-RIPK2 inh: -5.5; TMEM16A act: inactive; ANO1 block: inactive; TLR4-MyD88 BLA: 19.0; GRK2 aptamer HTS: 0.0; TLR9-MyD88 inh: -5.7

How did CCOC(=O)c1c(-c2cccs2)csc1NC(=O)C(C)(C)C do in these assays?
NOD2-RIPK2 inh: 2.8; TMEM16A act: inactive; ANO1 block: 25*; TLR4-MyD88 BLA: -4.3; GRK2 aptamer HTS: 0.0; TLR9-MyD88 inh: -1.7; TMEM16A reconf: 33.0%*; TMEM16A Ca cntr: inactive; Parental YFP cnt: -1.08; ClC-1 rat inh: -6.0
